This is part of a sample that, as a whole, favours compounds with a hit. Of some 79,000 tested, about 15% had one in any assay. No stated cut-off is given here; in the data, active means growth inhibition above about 70%; inactive means the rest.
Legend:
[1] = NCI Yeast Anticancer Drug Screen. Data for the rad50 strain (AID 155);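 further: 0% = growth of vehicle-only cultures of the same strain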; details: S. cerevisiae rad50 strain growth inhibition; at 50.0 µM; stronger effect = higher value
Outline: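 A DNA repair-deficient yeast mutant serves as the test organism; compound-induced growth inhibition is calculated against vehicle-treated cells.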

[2] = NCI Yeast Anticancer Drug Screen. Data for the mec2-1 strain (AID 157); details: S. cerevisiae mec2-1 strain, at 50.0 µM, stronger effect = higher value
Outline: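 Using mec2-1 yeast: add compound, measure growth, express inhibition versus vehicle-treated cultures.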

[3] = NCI Yeast Anticancer Drug Screen. Data for the sgs1 mgt1 strain (AID 161);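 further: 0% = growth of cultures given vehicle only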; details: S. cerevisiae sgs1 mgt1 strain, at 50.0 µM, stronger effect = higher value
Outline: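 Yeast cells carrying a defined DNA-repair defect were exposed to test compounds. Growth inhibition was measured relative to vehicle-treated controls.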

[4] = NCI Yeast Anticancer Drug Screen. Data for the cln2 rad14 strain (AID 165);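 further: 0% = growth equal to vehicle treated cultures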; details: S. cerevisiae cln2 rad14 strain, at 50.0 µM, stronger effect = higher value
Outline: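 Yeast strain cln2 rad14, bearing defects in cell cycle control and DNA repair, serves as the test system; values reflect growth inhibition compared with vehicle.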

[5] = NCI Yeast Anticancer Drug Screen. Data for the bub3 strain (AID 167); details: S. cerevisiae bub3 mutant strain, at 50.0 µM, stronger effect = higher value
Outline: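 Inhibition values come from growth of compound-treated mutant yeast normalised to vehicle-treated controls.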

[6] = NCI Yeast Anticancer Drug Screen. Data for the mlh1 rad18 strain (AID 175); details: S. cerevisiae mlh1 rad18 strain growth inhibition; at 50.0 µM; stronger effect = higher value
Outline: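 Steps: expose repair-defective yeast to compound; measure growth; express inhibition against vehicle-treated controls.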

Measured: growth inhibition

COC(=O)c1nc(N)nc(C(=O)OC)c1C(=O)c1cccs1
inactive: [1] -2.55% | [2] -9.05% | [3] -28.9% | [4] -24.8% | [5] -43% | [6] -20.9%

CCCCCCC(C)C(C#N)C(=O)OCC (configuration not stated)
inactive: [1] -11.8% | [2] -11.8% | [3] -26.1% | [4] -4.15% | [5] -16.6% | [6] -14.3%

CCCCCCCCCCCCCCCCCC(=O)OCC(COC1OC(CS(=O)(=O)O)C(O)C(O)C1O)OC(=O)CCCCCCCCCCCCCCCCC (configuration not stated)
inactive: [1] 23.6% | [2] 18.4% | [3] 7.2% | [4] 3.25% | [5] -1.95% | [6] 19.6%

CCN(CC)C(=O)CCn1ccc(=O)[nH]c1=O
inactive: [1] -52.4% | [2] -33.4% | [3] -25.8% | [4] 9.55% | [5] -2.75% | [6] -5.35%

COc1ccc(C2ON(c3ccccn3)CC=C2C)cc1 (configuration not stated)
inactive: [1] 12.4% | [2] -9.25% | [3] 12.6% | [4] 12.2% | [5] -2.45% | [6] 6.55%

NC(=O)c1ncn(C2CCC(CP(=O)(O)O)C2)c1N (configuration not stated)
inactive: [1] -7.45% | [2] -14.1% | [3] -9.55% | [4] -28.4% | [5] -7% | [6] 5.8%

COc1cc(C=Nc2cc(Cl)c(N=O)c(Cl)c2)ccc1N(CCCCl)CCCCl
inactive: [1] 33.4% | [2] -13% | [3] 40.8% | [4] -15.8% | [5] 2.2% | [6] 12.3%

COc1ccc(/C(Cl)=C(\C=O)c2cc(OC)c(OC)c(OC)c2)cc1OC
inactive: [1] -0.9% | [2] 23.1% | [3] -5% | [4] 13.8% | [5] -3.45% | [6] 13.9%

CC1=CC2=NCC(O)CN2C=C1 (configuration not stated)
inactive: [1] -4.2% | [2] 28.6% | [3] 9.25% | [4] 12.8% | [5] 14.4% | [6] 2.2%

N#C/C(=C/N1C(=O)/C(=C/c2ccc([N+](=O)[O-])cc2)SC1=S)C(N)=O
inactive: [1] 45% | [2] 56.5% | [3] 63.4% | [4] 54.3% | [5] 45% | [6] 42%

CCN(CC)Cc1cc(Nc2ccnc3ccc4nn(C)nc4c23)ccc1O
inactive: [1] -16.4% | [2] -19.4% | [3] -28.1% | [4] 4.45% | [5] 6.65% | [6] -1.75%

Cc1cc(Br)c2c(c1N)C(=O)c1ccccc1C2=O
inactive: [1] 23.6% | [2] 35% | [3] 31.4% | [4] -7.75% | [5] 7.1% | [6] 15.6%

O=C1OCc2c[n+]([O-])ccc21
inactive: [1] -17.4% | [2] -9.2% | [3] -6.85% | [4] -30.2% | [5] 0.65% | [6] 4.35%

CCCCc1c2c(nc3c1CCc1cc4cc5c(nc4nc1-3)-c1nc3c(c(CCCC)c1CC5)CCCC3)CCCC2
inactive: [1] 7.5% | [2] 24.9% | [3] 16.1% | [4] -45.7% | [5] 9.95% | [6] 29.4%

O=C1OC(c2ccc(Cl)cc2)=C/C1=C/c1ccccc1O
inactive: [1] -15.8% | [2] 4.75% | [3] -1.15% | [4] -47.7% | [5] -0.65% | [6] 5.05%

CCN(CC)CCN(C)CCN(CC)CC
inactive: [1] 14.1% | [2] 1.7% | [3] 18.6% | [4] 9.8% | [5] 38.7% | [6] 17.6%

CCOC(=O)c1nnsc1NC(=O)Nc1ccc(Cc2ccc(NC(=O)Nc3snnc3C(=O)OCC)cc2)cc1
inactive: [1] -14.3% | [2] 8.25% | [3] 12.2% | [4] 18.3% | [5] 5.45% | [6] 10.3%

NC1=NS(=O)(=O)Nc2nc(-c3ccc(Cl)cc3)c(-c3ccc(Cl)cc3)nc21
inactive: [1] -16.6% | [2] -17.2% | [3] -25% | [4] 3.45% | [5] -22% | [6] -24.8%

CCOCC(OCC)OCC
inactive: [1] -4.1% | [2] 0.45% | [3] -2.55% | [4] 22.9% | [5] -5.45% | [6] 6.7%

COC(=O)C(C(=O)C(=O)Nc1ccc([N+](=O)[O-])cc1)c1nc2ccc([N+](=O)[O-])cc2[nH]c1=O (configuration not stated)
inactive: [1] 8.95% | [2] -3.1% | [3] -32.5% | [4] -41.2% | [5] -0.85% | [6] 8.75%

CC(=O)CC(C)(C)OCc1ccccc1
inactive: [1] -21.9% | [2] -4.95% | [3] -12.2% | [4] -43.4% | [5] 0.4% | [6] 26.1%

O=C1c2ccccc2C(=O)N1CC(O)COc1cccc2ccccc12 (configuration not stated)
inactive: [1] -23.1% | [2] -79.5% | [3] -24.4% | [4] -13.9% | [5] 8.3% | [6] -14.8%

CCOC(=O)C(Cl)(NC(=O)OCc1ccccc1)C(F)(F)F (configuration not stated)
inactive: [1] -21.8% | [2] 0% | [3] 7.15% | [4] 22.5% | [5] 6.7% | [6] -56.1%

CCOC(=O)c1nc(-c2ccccc2)c(-c2ccccc2)c(-c2ccccc2)c1C
inactive: [1] -24.6% | [2] -2.55% | [3] 10.2% | [4] -36.9% | [5] -0.6% | [6] -4.85%

CC1CCCC(CCO)CC1 (configuration not stated)
inactive: [1] 11.6% | [2] 5.8% | [3] 6.4% | [4] 0.1% | [5] 15.7% | [6] 6.3%

COc1ccc(C(c2cc3c(cc2O)OCO3)N2CCOCC2)c(OC)c1 (configuration not stated)
inactive: [1] -75.2% | [2] -31.1% | [3] 4.15% | [4] -25.9% | [5] -29.6% | [6] -17.9%

COc1cccc2cc[nH]c12
inactive: [1] 0.2% | [2] 11.2% | [3] -9.2% | [4] 10.8% | [5] 7.7% | [6] 8.6%

CCCCC(C)NC=O (configuration not stated)
inactive: [1] 31.4% | [2] 13% | [3] 3.9% | [4] 9% | [5] 14.4% | [6] 24.6%

Cn1cnc([N+](=O)[O-])c1/N=C/c1ccccc1
inactive: [1] 0.1% | [2] 2.95% | [3] -3.95% | [4] -41.3% | [5] -28.5% | [6] -6.5%

CCn1c2ccc(C=O)cc2c2cc([N+](=O)[O-])ccc21
inactive: [1] 6.25% | [2] -2.1% | [3] 7.2% | [4] -0.05% | [5] -4.7% | [6] 15.1%

Cc1c(CCO)sc[n+]1CC(=O)c1ccccc1
inactive: [1] -14.5% | [2] -19% | [3] -3.7% | [4] 1.55% | [5] 2.3% | [6] 1%

CCOC(OCC)n1ncnc1NC(=S)NCc1ccccc1
inactive: [1] -15.4% | [2] -23.6% | [3] 3.75% | [4] -2.7% | [5] -5.85% | [6] -11.2%

ClC(c1ccccc1)c1cccc2ccccc12 (configuration not stated)
inactive: [1] 30.6% | [2] -2.45% | [3] 7.7% | [4] 21.5% | [5] 11.8% | [6] 41.6%

CS/C1=C(\c2ccc(C)cc2)N(c2ccccc2)C(=O)C(=O)N(c2ccccc2)/C(c2ccc(C)cc2)=C(/SC)SS1
inactive: [1] 12.2% | [2] -27.1% | [3] 2.9% | [4] 3% | [5] 8% | [6] 12.5%

Cc1cc2oc(=O)[nH]c(=S)c2c(C)c1C
inactive: [1] -47.7% | [2] -19.2% | [3] -35.2% | [4] 2.45% | [5] -59.5% | [6] -36.6%

CC(C)COC(=O)N1N=NC2C3CC(=O)C(O3)C21 (configuration not stated)
inactive: [1] 9.8% | [2] -9.7% | [3] -14.2% | [4] 11.6% | [5] -7.75% | [6] -4.75%

COc1ccc(N=Cc2ccc(N(CCC#N)S(=O)(=O)c3ccccc3)cc2)cc1
inactive: [1] 0.2% | [2] -13.3% | [3] 2.05% | [4] 11.2% | [5] 9.25% | [6] -3.15%

CC(=O)OCC1OC(N2C(S)=C(C#N)C(c3ccco3)C(C(C)=O)=C2c2ccccc2)C(OC(C)=O)C(OC(C)=O)C1OC(C)=O (configuration not stated)
inactive: [1] 21.4% | [2] 15.4% | [3] -0.25% | [4] -7.4% | [5] -19.4% | [6] -6.15%

C=C[C@@]1(C)CC2CC[C@]3(C)C(C)=CC(=O)CC3[C@]2(C)CC1O (some centres not stated)
inactive: [1] 6.9% | [2] 3.3% | [3] 22.7% | [4] -20.3% | [5] 13% | [6] 10.4%

Cc1nc(N)[nH]c(=O)c1Cc1ccc(Cl)cc1Cl
inactive: [1] -1.65% | [2] -1.15% | [3] -5.7% | [4] -44.4% | [5] -12.6% | [6] 8.55%

CC(=O)C(C)O (configuration not stated)
inactive: [1] -27.8% | [2] -18.8% | [3] -15.2% | [4] -0.95% | [5] -21.4% | [6] -21.1%

O=C(COc1ccc(Cl)cc1)OCCCl
inactive: [1] 10% | [2] 8.3% | [3] 9.1% | [4] 0.35% | [5] 9.3% | [6] 8.3%

From PubChem BioAssay (NCI)
